Screening results: PubChem, National Center for Advancing Translational Sciences (NCATS)
Sampled rows, rich in hits. Any-hit rate of the full collection: about 7.3%.
Vaccinia Venus: vaccinia inhibition (Venus reporter); Vaccinia virus Venus reporter expression, fluorescence; Potency, µM (doses to about 36.5 µM), inactives show top-dose activity change, negative = inhibition, hits mostly inhibitors; actives 0.46% (n = 330,000); AID 720580; calls by dose curve; tested in A549 cells; also: potency is read from the fitted curve at half-maximal effect; nearly all actives have a fitted effect of over 30% in size
FMDV antiviral: foot and mouth disease virus antiviral activity | actives 1.2% (n = 410,000) | FMDV antiviral cell-based qHTS | AID 1159524 | Potency, µM (series often up to 57.9 µM), without a hit: at the highest dose activity change, negative = inhibition, usual class: inhibitors; calls by dose curve; tested in HEK293T cells; also: read-out not given here; potency is read from the fitted curve at half-maximal effect; nearly all actives have a fitted effect of over 45% in size
HCMV antiviral: blocks human cytomegalovirus replication; actives 4.5% (n = 410,000); HFF cells, HCMV-luciferase reporter, 72 h; stronger effect = lower value; activity change, negative = inhibition, % at 57.5 µM; in the data active = activity change below about -60%; inconclusive = no clear call, values can overlap the other calls; inactive = above about -39%
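Inhibition of viral replication was scored as loss of reporter luminescence in HFFs infected with HCMV-luciferase (MOI 1 PFU/cell) for 72 h; compounds tested at 2 doses, normalized to buffer and Salinomycin controls.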
VACV mCherry inh: vaccinia inhibition (mCherry reporter). Vaccinia virus mCherry reporter infection, fluorescence. Potency, µM (doses to about 36.5 µM), for inactives: top-dose activity change, negative = inhibition, hits mostly inhibitors. actives 0.63% (n = 310,000); calls by dose curve; tested in A549 cells; also: potency is read from the fitted curve at half-maximal effect; nearly all actives have a fitted effect of over 35% in size
HCV inh: HCV inhibition | Huh7.5.1 HCVcc-Cre infection, luciferase reporter, 44 h | AID 651820 | Potency, µM (series often up to 41.8 µM), for inactives: top-dose activity change, negative = inhibition, most hits filed as inhibitors | actives 3.4% (n = 340,000); active = well fitted inhibition curve with a large enough effect; inconclusive = small, poorly fitted or top-dose-only effect, or another doubt; inactive = no such curve, though single readings can be large or run the other way; also: potency is read from the fitted curve at half-maximal effect
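Luciferase read-out (15 sec integration) after a 15 min room-temperature substrate step quantifies HCVcc-Cre infection. Cells, 1,000 per well, had compound added 4 h post-plating, then virus at ~0.5 moi, and were cultured 44 h.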
Starred values were filed as active, the others as inactive; i = inactive; u = inconclusive; x = no result given; [ ] = another dose, or the depositor's remark. % is scaled to controls: 0 for no effect and ±100 for the full control effect.

SMILES	Vaccinia Venus	FMDV antiviral	HCMV antiviral	VACV mCherry inh	HCV inh
N#C/C(=C\c1cc(Br)c(O)c(Br)c1)c1nc2ccccc2c(=O)[nH]1	-3%	-17%	0	-11%	x
Cc1ccc(C2=Nc3ccccc3N(CC(=O)Nc3cccc(F)c3)C(=O)C2)cc1C	-18%	29%	31	u	x
O=C(Nc1cccc(S(=O)(=O)N2CCCCC2)c1)c1ccc2c(=O)n3c(nc2c1)CCCCC3	u	3.2µM*	-88*	-29%	6.3µM*
CCc1nn2c(=O)c(F)c(N3CCNCC3)nc2s1	x	-17%	-105*	x	x
Cc1c(C(=O)Nc2ccc(F)cc2)oc2ccc(S(=O)(=O)N3CC(C)CC(C)C3)cc12 (centres undefined)	-6%	x	-12	-3%	u
Cc1c(C(=O)OCc2nc3scc(-c4ccccc4)c3c(=O)[nH]2)cccc1[N+](=O)[O-]	-19%	14µM*	u	-25%	u
Cc1cccc(C)c1NC(=O)COC(=O)/C=C/c1ccc(S(=O)(=O)N2CCOCC2)cc1	x	-16%	-2	x	-2%
CCOC(=O)[C@@H]1[C@H]2COc3ccccc3[C@H]2N2C(=O)N(c3ccc(Cl)cc3)C(=O)[C@]12C	9%	-25%	1	i	-22%
COc1ccc2c(c1)c1c(c(=O)n(-c3ccccc3C)c(=O)n1CC(N)=O)n2C	1%	-23%	-28	-9%	x
COc1cccc(Cn2cccc(NC(=O)Nc3cccc(C#N)c3)c2=O)c1	-12%	-11%	-62*	-22%	u
O=C(NC1CCCCCC1)c1ccc(=O)n(Cc2ccccc2)n1	-19%	-18%	-66*	-13%	-19%
CCOC(=O)c1ccc(N2C(=O)c3n[nH]c(C)c3C2c2ccc(OCC)cc2)cc1 (centres undefined)	-11%	u	-76*	-21%	x
CNc1nc2c(c(=O)n(C)c(=O)n2C)n1CCCc1ccccc1	-24%	0%	u	-9%	11µM*
Cc1cccc(C(=O)Nc2ccccc2NC(=O)c2cccc(C)c2)c1	-23%	-22%	-61*	i	u
CC1(Cc2ccc(F)cc2)C(=O)Nc2ccc(-c3cccnc3)cc21 (centres undefined)	-8%	0%	-64*	-18%	x
CCCCCCN1C[C@@H](n2cc(COC(=O)c3ccccc3)nn2)[C@H](O)C[C@@H]1c1ccc(C)cc1	u	-26%	-89*	u	x
COc1cccc(CNCc2c(C(=O)O)c(C)n(Cc3ccc(F)cc3Cl)c2C)c1OC	-3%	-20%	21	-13%	x
COc1cc(/C=C(\C#N)c2nc3ccccc3[nH]2)ccc1OCc1ccc(F)cc1	-22%	-1%	-78*	-13%	x
Cc1nc2ncccn2c1-c1csc(Nc2ccc(S(N)(=O)=O)cc2)n1	x	3%	5	x	-17%
Cc1nonc1OCCNc1ccc([N+](=O)[O-])cc1[N+](=O)[O-]	4%	0%	-38	-14%	16%
COc1ccc(Oc2c(C(F)(F)F)oc3c(CN4CCCC(C)C4)c(O)ccc3c2=O)cc1 (centres undefined)	-10%	0%	-61*	0%	x
Cc1cc2nc(-c3ccccc3)c(CC(C)(C)C)n2c(C)c1Br	3%	-15%	-4	i	x
COCCNC(=O)C(c1ccc(C)o1)N(C(=O)c1snc(C(N)=O)c1N)c1ccc(C)cc1 (centres undefined)	-18%	x	u	-2%	11%
Nc1nc(N)c(N=Nc2ccc(Cl)cc2)c(=O)[nH]1	x	32%	37	x	5.6µM*
Cc1ccc(OCC(=O)N2CCC(Cc3ccccc3)CC2)c([N+](=O)[O-])n1	x	-17%	-74*	x	-4%
SMILES	Vaccinia Venus	FMDV antiviral	HCMV antiviral	VACV mCherry inh	HCV inh
Cc1ccccc1OCc1n(CC(=O)OC2CC(C)CCC2C(C)C)c2ccccc2[n+]1C (centres undefined)	11µM*	u	-96*	u	u
CC(=O)c1c(C(C)=O)c(C)n(Cc2ccc(Cl)cc2)c1C	-20%	u	-71*	u	u
Cc1csc(NC(=O)CSc2nnc3ncccn23)n1	x	-12%	-87*	x	4%
Cc1cc(N2CCCCC2)nc2ccc(NC(=O)c3cccc(Cl)c3)cc12	-14%	-4%	-62*	-14%	x
CC(=O)Nc1ccc(S(=O)(=O)NCC2CCC(C(=O)NCCc3ccc(C)cc3)CC2)cc1 (centres undefined)	-6%	-11%	-2	4%	x
Cn1c(=O)c(-c2ccc(F)c(F)c2)nc2cncnc21	x	-7%	x	x	x
O=C1CCCC(=O)C1C(=O)c1ccc(C(F)(F)F)cc1[N+](=O)[O-]	x	x	2	x	x
C=CCN=C1NN=C(c2ccc3c(c2)OCCO3)CS1	-16%	8.9µM*	-33	u	-18%
COc1ccc(N2C(c3ccsc3)=Cc3cc4c(cc3C2c2c[nH]c3ccccc23)OCO4)cc1 (centres undefined)	-4%	-4%	-95*	15%	x
CCOc1ccc(NC(=O)c2ccc3nc(C(C)C)oc3c2)cc1	u	-27%	-16	-29%	x
COc1ccc(N(CC(=O)NC2CCCC2)C(=O)Cn2nnc(-c3ccc(F)cc3)n2)cc1	0%	-8%	-19	i	-28%
O=C(CNC(=O)c1cccs1)c1ccc(F)cc1	-3%	-26%	-75*	-17%	-2%
CCSc1ccc2nnc(-c3cccc(F)c3)n2n1	x	-18%	-64*	x	u
O=C(/C=C\c1ccc2c(c1)OCO2)NC1CC(=O)N(c2cccc(F)c2)C1 (centres undefined)	-5%	-9%	-22	-10%	x
CCCCCCCNC1=CC(=O)CC(c2ccccc2)C1 (centres undefined)	x	-20%	-88*	x	u
O=C(COC(=O)c1ccccc1SCC(=O)N1CCCC1)Nc1ccccc1C(F)(F)F	-9%	-9%	15	-11%	2%
Cc1ccc(C)c(N2CCN(S(=O)(=O)c3ccc(C(=O)N(C)C)s3)CC2)c1	-9%	-5%	u	-13%	x
O=C(N/N=C/c1c(O)n(-c2ccccc2Cl)c(=O)c2ccccc12)C1COc2ccccc2O1 (centres undefined)	-1%	3%	x	-16%	-4%
COc1ccc(-c2noc(CC(=O)Nc3cc(OC)ccc3OC)n2)cc1	-13%	-22%	-27	-15%	x
CN1C=C/C(=C\c2cc[n+](C)c3ccccc23)c2ccccc21	x	18µM*	-100*	x	4.5µM*
Cc1ccc(NC(=O)COc2ccccc2C(=O)Nc2ccccc2)cc1Cl	-9%	-16%	19	-14%	-9%
CC(C)(C)c1ccc(OCCC(=O)NNC(=O)c2ccncc2)cc1	-6%	15%	-1	i	10%
CCOC(=O)c1ccc2[nH]c(CSc3nnc(-c4cccc(F)c4)n3C)cc(=O)c2c1	4%	1%	9	9%	x
O=C(CCCc1nc(-c2ccc(Cl)cc2)no1)NC1CCCCC1	-13%	u	1	-11%	7.1µM*
